# Reference: PubChem BioAssay AID1159580 (chemical genetic matrix, 2015)
# Several values for one entry are separate records, joined by “and”; a condition that tells them apart may be missing. Equal entries are not always repeated. Out of some 5,500 compounds screened, about 2,000 (36%) were called active. About 18% were inconclusive and are not listed. The list shows a part of the results. A number with no mark means an inactive call. Cut-off read from the data, not from the text of the source: active = normalized growth mostly below about 0.91 (no sharp cut-off); inconclusive = no clear call, values can overlap the other calls; inactive = mostly above about 0.92.
# Test: chemical genetic growth profiling, strain panel (AID 1159580);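 note: tested at 20 µM; growth read once vehicle control cultures reached saturation at 30 °C; 1 = growth at the plate median or of vehicle wells; lower values mean less growth of the strain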
# Settings: S. cerevisiae deletion strains, growth OD
compound,measurement,setting,value
COc1cc(O)c(C)c(O)c1,normalized growth,"locus YAL013W, strain DEP1, hits give low values",0.999
same,normalized growth,"locus YAL021C, strain ccr4, hits give low values",1.03
same,normalized growth,"locus YAL026C, strain drs2, hits give low values",1.02
same,normalized growth,"locus YAL030W, strain snc1, hits give low values",1.02
same,normalized growth,"locus YBL061C, strain skt5, hits give low values",1.01
same,normalized growth,"locus YBR009C, strain hhf1, hits give low values",1.02
same,normalized growth,"locus YBR021W, strain FUR4, hits give low values",0.995
same,normalized growth,"locus YBR023C, strain chs3, hits give low values",1.02
same,normalized growth,"locus YBR171W, strain sec66, hits give low values",1.03
same,normalized growth,"locus YBR229C, strain ROT2, hits give low values",0.998
same,normalized growth,"locus YBR231C, strain swc5, hits give low values",1.01
same,normalized growth,"locus YBR279W, strain paf1, hits give low values",1.01
same,normalized growth,"locus YCL011C, strain gbp2, hits give low values",1
same,normalized growth,"locus YCL016C, strain dcc1, hits give low values",1
same,normalized growth,"locus YCL029C, strain bik1, hits give low values",1.04
same,normalized growth,"locus YCL061C, strain MRC1, hits give low values",1.01
same,normalized growth,"locus YCL069W, strain vba3, hits give low values",1.01
same,normalized growth,"locus YCR088W, strain abp1, hits give low values",1.01
same,normalized growth,"locus YDL005C, strain med2, hits give low values",1.01
same,normalized growth,"locus YDL035C, strain GPR1, hits give low values",1.01
same,normalized growth,"locus YDL040C, strain nat1, hits give low values",1.01
same,normalized growth,"locus YDL074C, strain BRE1, hits give low values",1.02
same,normalized growth,"locus YDL101C, strain DUN1, hits give low values",1.01
same,normalized growth,"locus YDL134C, strain PPH21, hits give low values",1
same,normalized growth,"locus YDL185W, strain tfp1, hits give low values",1.02
same,normalized growth,"locus YDL192W, strain arf1, hits give low values",1
same,normalized growth,"locus YDR001C, strain nth1, hits give low values",1.01
same,normalized growth,"locus YDR069C, strain doa4, hits give low values",1.01
same,normalized growth,"locus YDR101C, strain arx1, hits give low values",1
same,normalized growth,"locus YDR137W, strain rgp1, hits give low values",1.05
same,normalized growth,"locus YDR150W, strain NUM1, hits give low values",0.995
same,normalized growth,"locus YDR159W, strain sac3, hits give low values",1.01
same,normalized growth,"locus YDR162C, strain NBP2, hits give low values",1.02
same,normalized growth,"locus YDR195W, strain ref2",1.02
same,normalized growth,"locus YDR297W, strain sur2, hits give low values",1.01
same,normalized growth,"locus YDR318W, strain mcm21, hits give low values",1.01
same,normalized growth,"locus YDR334W, strain swr1, hits give low values",1.02
same,normalized growth,"locus YDR335W, strain msn5, hits give low values",1.04
same,normalized growth,"locus YDR388W, hits give low values",1
same,normalized growth,"locus YDR392W, strain spt3, hits give low values",1.03
same,normalized growth,"locus YDR502C, strain sam2, hits give low values",1.04
same,normalized growth,"locus YEL003W, strain gim4, hits give low values",1.03
same,normalized growth,"locus YEL037C, strain rad23, hits give low values",1.02
same,normalized growth,"locus YEL061C, strain CIN8 (second series), hits give low values",1.02
same,normalized growth,"locus YEL061C, strain CIN8, hits give low values",1
same,normalized growth,"locus YER015W, strain faa2, hits give low values",1
same,normalized growth,"locus YER016W, strain bim1, hits give low values",1.02
same,normalized growth,"locus YER110C, hits give low values",1.01
same,normalized growth,"locus YER111C, strain swi4, hits give low values",1.01
same,normalized growth,"locus YER155C, strain BEM2 (second series), hits give low values",1.04
same,normalized growth,"locus YER155C, strain BEM2, hits give low values",0.999
same,normalized growth,"locus YER167W, strain BCK2, hits give low values",1
same,normalized growth,"locus YFR010W, strain ubp6, hits give low values",1.02
same,normalized growth,"locus YGL078C, strain dbp3, hits give low values",1.03
same,normalized growth,"locus YGL086W, strain mad1, hits give low values",1.01
same,normalized growth,"locus YGL167C, strain pmr1, hits give low values",1.01
same,normalized growth,"locus YGL173C, strain kem1, hits give low values",1.02
same,normalized growth,"locus YGL227W, strain vid30, hits give low values",1.01
same,normalized growth,"locus YGL240W, strain doc1, hits give low values",0.977
same,normalized growth,"locus YGL248W, strain PDE1, hits give low values",1.03
same,normalized growth,"locus YGL253W, strain hxk2, hits give low values",1.02
same,normalized growth,"locus YGR135W, strain pre9, hits give low values",1.02
same,normalized growth,"locus YGR252W, strain gcn5, hits give low values",0.973
same,normalized growth,"locus YHR013C, strain ard1, hits give low values",1.01
same,normalized growth,"locus YHR027C, strain rpn1, hits give low values",1.01
same,normalized growth,"locus YHR030C, strain SLT2, hits give low values",0.997 and 0.992
same,normalized growth,"locus YHR079C, strain IRE1 (second series), hits give low values",1.01
same,normalized growth,"locus YHR079C, strain IRE1, hits give low values",0.996
same,normalized growth,"locus YHR094C, strain hxt1, hits give low values",1.01
same,normalized growth,"locus YHR129C, strain ARP1, hits give low values",1.01
same,normalized growth,"locus YHR142W, strain chs7, hits give low values",1.02
same,normalized growth,"locus YHR200W, strain rpn10, hits give low values",1.02
same,normalized growth,"locus YIL066C, strain RNR3, hits give low values",1.02
same,normalized growth,"locus YIL073C, strain SPO22, hits give low values",1.13
same,normalized growth,"locus YIL125W, strain kgd1, hits give low values",1.02
same,normalized growth,"locus YIR030C, strain dcg1, hits give low values",1.01
same,normalized growth,"locus YJL092W, strain hpr5, hits give low values",1.01
same,normalized growth,"locus YJL095W, strain BCK1 (second series), hits give low values",1.01
same,normalized growth,"locus YJL095W, strain BCK1, hits give low values",1.01 and 1
same,normalized growth,"locus YJL115W, strain asf1, hits give low values",1.01
same,normalized growth,"locus YJL129C, strain trk1, hits give low values",1.05
same,normalized growth,"locus YJL134W, strain LCB3, hits give low values",1
same,normalized growth,"locus YJL154C, strain vps35, hits give low values",1.01
same,normalized growth,"locus YJL164C, strain tpk1, hits give low values",1.03
same,normalized growth,"locus YJL166W, strain qcr8, hits give low values",1
same,normalized growth,"locus YJL168C, strain set2, hits give low values",1.01
same,normalized growth,"locus YJL187C, strain SWE1 (second series), hits give low values",1.01
same,normalized growth,"locus YJL187C, strain SWE1, hits give low values",1.01
same,normalized growth,"locus YJR043C, strain POL32, hits give low values",1.02
same,normalized growth,"locus YJR066W, strain TOR1, hits give low values",0.906
same,normalized growth,"locus YJR075W, strain HOC1, hits give low values",1
same,normalized growth,"locus YKL009W, strain mrt4, hits give low values",1.16 [resistant] (active)
same,normalized growth,"locus YKL068W, hits give low values",1.01
same,normalized growth,"locus YKL085W, strain MDH1 (second series), hits give low values",1.02
same,normalized growth,"locus YKL085W, strain MDH1, hits give low values",1.02
same,normalized growth,"locus YKL160W, strain elf1, hits give low values",1.01
same,normalized growth,"locus YKL190W, strain CNB1, hits give low values",0.998
same,normalized growth,"locus YKR001C, strain vps1, hits give low values",1.02
same,normalized growth,"locus YKR026C, strain gcn3, hits give low values",0.995
same,normalized growth,"locus YKR091W, strain srl3, hits give low values",1.01
same,normalized growth,"locus YLL001W, strain dnm1, hits give low values",1.01
same,normalized growth,"locus YLL026W, hits give low values",1.01
same,normalized growth,"locus YLL041C, strain sdh2, hits give low values",1.01
same,normalized growth,"locus YLR027C, strain aat2, hits give low values",1.01
same,normalized growth,"locus YLR039C, strain RIC1, hits give low values",1.02
same,normalized growth,"locus YLR058C, strain SHM2, hits give low values",1.01
same,normalized growth,"locus YLR102C, strain apc9, hits give low values",1.01
same,normalized growth,"locus YLR113W, strain HOG1, hits give low values",0.975
same,normalized growth,"locus YLR221C, strain rsa3, hits give low values",1.01
same,normalized growth,"locus YLR258W, strain gsy2, hits give low values",1.02
same,normalized growth,"locus YLR262C, strain YPT6 (second series), hits give low values",1.01
same,normalized growth,"locus YLR262C, strain YPT6, hits give low values",1.05
same,normalized growth,"locus YLR268W, strain sec22, hits give low values",1.02
same,normalized growth,"locus YLR320W, strain mms22, hits give low values",1.02
same,normalized growth,"locus YLR330W, strain CHS5, hits give low values",1
same,normalized growth,"locus YLR342W, strain FKS1 (second series), hits give low values",1
same,normalized growth,"locus YLR342W, strain FKS1, hits give low values",1.02
same,normalized growth,"locus YLR357W, strain rsc2, hits give low values",1.02
same,normalized growth,"locus YLR370C, strain arc18, hits give low values",1.02
same,normalized growth,"locus YLR371W, strain rom2, hits give low values",1.01
same,normalized growth,"locus YLR384C, strain iki3, hits give low values",1.03
same,normalized growth,"locus YLR418C, strain cdc73, hits give low values",1.02
same,normalized growth,"locus YML016C, strain PPZ1, hits give low values",1.01
same,normalized growth,"locus YML032C, strain rad52, hits give low values",1
same,normalized growth,"locus YML120C, strain ndi1, hits give low values",0.97
same,normalized growth,"locus YML124C, strain tub3, hits give low values",1.01
same,normalized growth,"locus YMR058W, strain fet3, hits give low values",1.01
same,normalized growth,"locus YMR078C, strain ctf18, hits give low values",1.03
same,normalized growth,"locus YMR125W, strain sto1, hits give low values",1.04
same,normalized growth,"locus YMR129W, hits give low values",1.02
same,normalized growth,"locus YMR205C, strain PFK2, hits give low values",1.01
same,normalized growth,"locus YMR223W, strain ubp8, hits give low values",1.02
same,normalized growth,"locus YMR231W, strain pep5, hits give low values",1.02
same,normalized growth,"locus YMR307W, strain GAS1, hits give low values",1.01
same,normalized growth,"locus YNL067W, strain RPL9B, hits give low values",1.01
same,normalized growth,"locus YNL071W, strain lat1, hits give low values",1.03
same,normalized growth,"locus YNL183C, strain NPR1, hits give low values",0.92
same,normalized growth,"locus YNL209W, strain ssb2, hits give low values",1.03
same,normalized growth,"locus YNL233W, strain BNI4, hits give low values",1.01
same,normalized growth,"locus YNL248C, strain rpa49, hits give low values",1.04
same,normalized growth,"locus YNL250W, strain rad50, hits give low values",1.03
same,normalized growth,"locus YNL271C, strain bni1, hits give low values",1.03
same,normalized growth,"locus YNL298W, strain CLA4, hits give low values",1.03
same,normalized growth,"locus YNL307C, strain MCK1, hits give low values",1.03
same,normalized growth,"locus YNL322C, strain KRE1 (second series), hits give low values",1.02
same,normalized growth,"locus YNR049C, strain mso1, hits give low values",1.01
same,normalized growth,"locus YNR052C, strain pop2, hits give low values",1.01
same,normalized growth,"locus YOL006C, strain TOP1, hits give low values",1.19
same,normalized growth,"locus YOL012C, strain htz1",0.903
same,normalized growth,"locus YOL147C, strain pex11, hits give low values",1.02
same,normalized growth,"locus YOR001W, strain rrp6, hits give low values",1.02
same,normalized growth,"locus YOR061W, strain CKA2, hits give low values",1.01
same,normalized growth,"locus YOR069W, strain VPS5, hits give low values",1.01
same,normalized growth,"locus YOR070C, strain gyp1, hits give low values",1.01
same,normalized growth,"locus YOR080W, strain dia2, hits give low values",1.02
same,normalized growth,"locus YOR083W, strain WHI5, hits give low values",1.01
same,normalized growth,"locus YOR106W, strain vam3, hits give low values",0.998
same,normalized growth,"locus YOR136W, strain idh2, hits give low values",1.02
same,normalized growth,"locus YOR144C, strain elg1, hits give low values",1.01
same,normalized growth,"locus YOR184W, strain ser1, hits give low values",1.02
same,normalized growth,"locus YOR231W, strain MKK1, hits give low values",1.01
same,normalized growth,"locus YOR265W, strain rbl2, hits give low values",1.01
same,normalized growth,"locus YOR270C, strain vph1, hits give low values",1.05
same,normalized growth,"locus YOR290C, strain snf2, hits give low values",0.988
same,normalized growth,"locus YOR316C, strain cot1, hits give low values",1.01
same,normalized growth,"locus YPL051W, strain arl3, hits give low values",1.02
same,normalized growth,"locus YPL078C, strain atp4, hits give low values",1.03
same,normalized growth,"locus YPL106C, strain sse1, hits give low values",1.01
same,normalized growth,"locus YPL240C, strain hsp82, hits give low values",1.02
same,normalized growth,"locus YPL241C, strain CIN2, hits give low values",1
same,normalized growth,"locus YPL256C, strain CLN2, hits give low values",0.985
same,normalized growth,"locus YPR119W, strain clb2, hits give low values",1.01
same,normalized growth,"locus YPR141C, strain kar3, hits give low values",1.01
same,normalized growth,"locus YPR163C, strain tif3, hits give low values",1.03
same,normalized growth,"locus YPR167C, strain met16, hits give low values",1.03
same,normalized growth,"strain wtn01, hits give low values",1.02
